Experimental data reported in PubChem BioAssay AID463173 (ICCB-Longwood Screening Facility, Harvard Medical School, 2010).
Hit rate of the full screen: of about 52,000 compounds, about 4,300 (8.3%) were called active. The sample as a whole holds a higher share of actives than the screen did. Values without a mark were called inactive. No stated cut-off is given here; in the data, active means survival mostly below about 52% (no sharp cut-off); inactive means mostly above about 56%.

System: DeltatarO mutant
Assay: S. aureus survival, RN4220 and DeltatarO strains – OD600, teichoic acid synthesis inhibitors, primary screen (AID 463173)
Conditions: S. aureus RN4220 wild type/DeltatarO growth, OD600, 18 h, active compounds read low, screened at 18.75 µg/mL (by protocol)

Structure (SMILES) | survival
CN(Cc1ccccc1)c1nc2c(S(=O)(=O)c3ccccc3)nnn2c2ccsc12 | 70%
Cc1ccc2c(c1)N(C(=O)N1CCC(C(=O)NCc3ccccc3F)CC1)CC(C)O2 (stereo not given) | 79%
COc1ccc(C)cc1NC(=O)c1ccc2c(SCC(=O)O)c3c(nc2c1)CCCC3 | 77%
COCCNC(=O)CSc1nc2cc3c(cc2c(=O)n1CCCCCC(=O)NCc1ccc(OC)cc1)OCO3 | 67%
O=c1cc(-c2ccc(F)cc2)nc(SCc2nc(-c3cccc(C(F)(F)F)c3)no2)[nH]1 | 99%
COc1cccc(C(=O)Nc2ccc3nc(SCCOc4ccccc4)sc3c2)c1 | 75%
COC(=O)c1ccccc1NC(=O)CN(c1ccc(Cl)cc1)S(=O)(=O)c1ccc(OC)cc1 | 72%
COc1ccc(C(=O)NCC(c2cccnc2)N2CCc3ccccc32)cc1OC (stereo not given) | 57%
Cc1cccc(C(=O)Nc2nnc(S(=O)(=O)N(C)Cc3ccc(Cl)cc3)s2)c1 | 95%
O=[N+]([O-])c1cc(-c2nc(-c3ccncc3)no2)ccc1NCc1ccccc1 | 109%
CCOc1ccccc1NC(=O)c1cc(=O)c2ccc(C)cc2o1 | 44% (active)
CCOc1ccc(OCC)c(Nc2cc(C)nc3nc(-c4ccco4)nn23)c1 | 17% (active)
CCN(CC)c1ccc(C2Nc3ccccc3-c3cc(C)nn32)cc1 (stereo not given) | 7% (active)
CCc1ccc(NC(=O)c2ccc(Cn3nc(N4CCN(c5ccccc5)CC4)ccc3=O)o2)cc1 | 83%
CC(C)C(=O)Nc1ccc2nc(SCC(=O)N3CCc4ccccc43)sc2c1 | 97%
COc1ccc(-c2noc(CCC(=O)NCc3ccc(C)cc3)n2)cc1 | 103%
Cc1ccc(Cl)cc1N1CCN(C(=O)Cn2cnc3sc(C)c(S(=O)(=O)N4CCC(C)CC4)c3c2=O)CC1 | 47% (active)
COc1cc(OC)c(NC(=O)c2cc(C)nc3c2c(C)nn3-c2ccc(C)cc2)cc1Cl | 103%
CSc1ccc(CCNC(=O)CCCn2c(=O)c3cccn3c3ccccc32)cc1 | 42% (active)
Cc1ccccc1OCCSc1nnc(-c2cccs2)o1 | 106%
COc1ccc(S(=O)(=O)N(CCc2ccccc2)CC(N)=O)cc1 | 88%
CCOC(=O)c1cc2c(=O)n3ccccc3nc2n(CC2CCCO2)c1=NC(=O)c1ccc(F)cc1 (stereo not given) | 54%
COc1ccc(Cl)cc1N/C=C(/C#N)c1nc2ccccc2n1C | 82%

Structure (SMILES) | survival
CCc1ccc(C2CC(=O)Nc3cc4c(cc32)OCO4)cc1 (stereo not given) | 59%
Cc1c(CNC2CCCCC2)c(C(=O)O)c(C)n1Cc1ccc(F)cc1 | 85%
CCn1c2ccccc2c2cc(CN3CCN(Cc4ccccc4Cl)CC3)ccc21 | -1% (active)
CCCCc1ccc(C(=O)N/C(=C\c2ccc(C)cc2)C(=O)NC2CCCCC2)cc1 | 66%
COc1ccccc1NC(=O)C1=C(C)Nc2nc(SCc3ccccc3Cl)nn2C1c1ccccn1 (stereo not given) | 171%
COc1ccc(Cl)cc1NC(=O)CN1C(=O)C(C)(C)c2cc(S(=O)(=O)N3CCCCC3)ccc21 | 70%
Cc1nc(-c2cccnc2)sc1CCNS(=O)(=O)c1ccc(F)cc1 | 75%
Cc1ccc(C(=O)CSc2nnc(-c3ccccc3)n2-c2ccccc2)cc1 | 99%
Cc1cccc(C(C)C)c1NC(=O)c1ccc2c(c1)CCN2S(C)(=O)=O | 74%
COc1cccc(-c2nc(SCC(=O)Nc3ccc4c(c3)OCO4)c(-c3ccccc3)[nH]2)c1 | 31% (active)
CC(=O)Nc1ccc(S(=O)(=O)N2CCN(c3ccc(C)c(C)c3)CC2)cc1 | 94%
Cc1ccc(C(=O)Nc2ccccc2)cc1S(=O)(=O)Nc1ccccc1 | 46% (active)
O=C(Nc1ccccc1O)c1ccccn1 | 77%
CCC(=O)C1=C(c2cccc([N+](=O)[O-])c2)N(C(=O)CC)n2c(nnc2C2CCCCC2)S1 | 91%
COc1ccc(OC)c(CC2C(=O)Nc3ccc(Br)cc32)c1 (stereo not given) | 72%
CCn1cc2nc(SCc3cccc(F)c3)n(CCc3ccccc3)c(=O)c2n1 | 71%
COc1ccc(OCCCn2c(=O)oc3ccc(C)cc32)cc1 | 39%
Cc1ccc(NC(=O)CC(c2ccc(F)cc2)N2Cc3ccccc3C2=O)cc1C (stereo not given) | 74%
COc1ccc(Cl)cc1NC(=O)N1CCC(CN2CCCCCC2)CC1 | 79%
COc1ccc(CNC(=O)c2ccc3c(c2)N(C)C(=O)C2CCCCN32)cc1OC (stereo not given) | 75%
COCCCNC(=O)CSC1=Nc2ccccc2C2=NC(CCC(=O)NCc3ccccc3OC)C(=O)N12 (stereo not given) | 78%
N#CCNC(=O)c1cccc(I)c1 | 89%
CCCn1c2ccccc2c2cnn(CC(=O)N(CCCOC(C)C)Cc3ccco3)c(=O)c21 | 87%

Structure (SMILES) | survival
CCOC(=O)c1ccc(N2C(=O)c3n[nH]c(-c4cccs4)c3C2c2ccc(C(C)C)cc2)cc1 (stereo not given) | 104%
Cc1nn(-c2nc(-c3ccc(F)cc3)cc(C(F)(F)F)n2)c(C)c1Cl | 5% (active)
COc1ccc(C)cc1N(C)C(=O)CCc1nc(-c2ccccc2F)no1 | 45%
CCOC(=O)c1cc(=O)n2[nH]c(-c3ccc(Br)cc3)cc2n1 | 93%
Cc1oc(-c2ccccc2)nc1C(=O)O | 72%
CN(C(=O)CSc1nc2ccccc2n1Cc1cccc(C(F)(F)F)c1)c1ccccc1 | 66%
Cc1ccc(NCc2nnc(SCC(=O)N(Cc3ccccc3)C(C)(C)C)o2)c(C)c1 | 94%
CCOc1ccccc1CNC(=O)C1CCN(C(=O)N2CC(CC)Oc3ccc(C)cc32)CC1 (stereo not given) | 71%
COc1ccc(-n2c(C)nc3c(cnn3-c3ccc(F)cc3)c2=O)cc1 | 73%
O=c1c2sc3ccccc3c2n(Cc2cccc(C(F)(F)F)c2)c(=O)n1Cc1ccccc1 | 67%
CC(C)(C)C1CCc2nc(NC(=O)COc3ccc(F)cc3)sc2C1 (stereo not given) | 115%
COc1ccccc1NC(=O)CN1C(=O)CSc2ccc(S(=O)(=O)N3CCCC3)cc21 | 99%
Cc1ccc(CN(Cc2cccn2-c2nnc(N3CCCC3=O)s2)C(=O)Nc2ccccc2Cl)cc1 | 104%
COc1cccc(NC(=O)N(Cc2cn(C)c3ccccc23)C2CCCCC2)c1 | -12% (active)
Cc1c(C(=O)Nc2ccc(-n3c(C)nc4ccccc4c3=O)cc2)cccc1[N+](=O)[O-] | 99%
CCCCNC(=O)Cn1c(=O)cc(C)c2c(C)nn(-c3ccc(CC)cc3)c21 | 55%
CCC(c1nnnn1CCOC)N1CCN(c2cccc(C(F)(F)F)c2)CC1 (stereo not given) | 107%
COc1ccc(Cl)cc1-n1nnc(-c2nsc(NC(=O)c3ccccc3Cl)n2)c1C | 23% (active)
CCc1ccc(C2C(C(=O)Nc3ccccc3OC)=C(C)Nc3nc(SCc4ccccc4)nn32)cc1 (stereo not given) | 76%
Cc1occc1C(=O)NN=C1c2ccccc2-c2ccccc21 | 69%
COc1ccc(NC(=O)C(Cc2c[nH]c3ccccc23)NC(=O)OC(C)(C)C)cc1 (stereo not given) | 48%
O=C(Nc1ccc(Cl)cc1)C(NS(=O)(=O)c1cccs1)c1ccccc1 (stereo not given) | 19% (active)
CN1CCN(CC(=O)NCCc2ccc(F)cc2)CC1 | 83%

Structure (SMILES) | survival
COCc1nc2ccccc2n1Cc1cccc(C)c1 | 79%
COCCn1c(=O)[nH]c2cc(C(=O)N3CCN(c4ccc(F)cc4)CC3)ccc2c1=O | 70%
Cc1ccc(C(=O)c2cn(Cc3c(F)cccc3Cl)c3nc(C)ccc3c2=O)cc1 | 62%
O=C(NC1CCCCC1)c1ccc2c(c1)sc1nc(-c3ccc(F)cc3)cn12 | 62%
O=C(O)c1ccccc1SC1CC(=O)N(c2ccc(N3CCCCC3)cc2)C1=O (stereo not given) | 90%
COc1ccccc1CCNC(=O)C1CCN(c2nc3ccccc3nc2C(F)(F)F)CC1 | 117%
COc1ccc2c(Sc3ccc(Cl)cc3)c(C(=O)N3CCCCC3)[nH]c2c1 | 40% (active)
CCCCC(=O)Nc1ccc(C(=O)OCc2cc(=O)n3ccsc3n2)cc1 | 75%
Nc1c(C(=O)Nc2cccc(Cl)c2)sc2nc3c(cc12)CN(Cc1ccccc1)CC3 | 69%
CCc1ccc(-n2nc(CO)c(C(=O)NCCOC)n2)cc1 | 56%
O=C(/C=C/c1ccccc1)C1=C(O)C(=O)N(CCO)C1c1ccc2c(c1)OCO2 (stereo not given) | 79%
COc1ccc(NC(=O)CSc2nc3ccccc3[nH]2)cc1 | 70%
Cc1cccc(-c2noc(CN(C(C)C)S(=O)(=O)c3ccc(Br)cc3)n2)c1 | 45% (active)
Cc1cc(C)cc(NC(=O)c2cccc(N3CCCS3(=O)=O)c2)c1 | 101%
COc1ccc(-c2ccc(CCC(=O)O)n2-c2ccccc2C(F)(F)F)cc1 | 116%
CC(C)COc1ccc(C(=O)N2CCC(c3nc4ccccc4s3)CC2)cc1 | 17% (active)
O=C(OCc1cc(=O)n2nc(-c3cccs3)sc2n1)c1ccccc1Br | 75%
CCC(c1nnnn1Cc1ccccc1)N1CCN(c2cccc(Cl)c2)CC1 (stereo not given) | 89%
Cc1ccccc1CNC(=O)CCC(=O)N1CC2CCCN2c2ccccc21 (stereo not given) | 55%
O=C(COc1ccccc1[N+](=O)[O-])N1CCC(c2nc3ccccc3o2)CC1 | 79%
CCc1cccc(C)c1NC(=O)C(CC)Sc1nncn2c1cc1occc12 (stereo not given) | 53% (active)
